HepG2 tox – kills HepG2 cells in TGF-b inhibitor counter-screen; HepG2 CAGA-GFP viability, ATP luminescence, 18 h; Potency, µM (doses to about 46.1 µM), without a hit: at the highest dose activity change, negative = cytotoxicity, usual class: cytotoxic; 410,000 compounds, 0.76% hits; note: potency is the fitted concentration of half-maximal effect
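CellTiter-Glo luminescence gave cytotoxicity after 18 hours at 37 degrees C. The cells were HepG2 CAGA-GFP in 1% FBS DMEM, stimulated with 500 pg/mL TGF-beta after compound addition. %Activity was normalised to no-cell wells (complete cell-killing) and DMSO (no toxicity), and curves were fitted and classified.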
ATXN2 expr inh – reduces ATXN2 reporter expression in HEK-293 cells. Potency, µM (doses to about 57 µM), for inactives: at the highest dose activity change, negative = inhibition, usual class: inhibitors. HEK-293 ATXN2-luciferase reporter, luminescence, 24 h. 360,000 compounds, 0.72% hits; note: potency is the fitted concentration of half-maximal effect; % is set by controls: 0 for no effect and ±100 for the full control effect; nearly all actives have a fitted effect of over 55% in size
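qHTS (up to 57 uM final) was run with 24 h compound exposure of reporter cells at 37 °C. Each well was multiplexed: SteadyGlo luminescence measured ATXN2-luciferase expression after a fluorogenic Gly-Phe-AFC viability readout (25 uM final).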
TGFb inhibitor – inhibitors of TGF-b signaling; HepG2 CAGA-GFP TGF-b/SMAD3 reporter, GFP fluorescence, 18 h; TGF-beta stimulated, 500 pg/mL final; Potency, µM (doses to about 46.1 µM), for the others: top-dose activity, negative = inhibition, most hits filed as inhibitors; 410,000 compounds, 1.2% hits; note: potency is the fitted concentration of half-maximal effect; % is set by controls: 0 for no effect and ±100 for the full control effect; nearly all actives have a fitted effect of over 65% in size
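Inhibition of TGF-beta-driven CAGA-GFP reporter expression in HEPG2 cells is measured by cellular GFP fluorescence after 18 h stimulation with 500 pg/mL recombinant TGF-beta in 1% FBS medium at 37 degrees C.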
DRD3 antagonist – blocks the human D3 dopamine receptor | P35462 | 360,000 compounds, 2.5% hits | D3R cells, DiscoveRx beta-arrestin luminescence, antagonist mode; stronger effect = lower value | max response, negative = inhibition, %; in the data active = max response below about -50%; inconclusive = no clear call, values can overlap the other calls; note: % is set by controls: 0 for no effect and ±100 for the full control effect
Target sequence (P35462 whole entry, looked up): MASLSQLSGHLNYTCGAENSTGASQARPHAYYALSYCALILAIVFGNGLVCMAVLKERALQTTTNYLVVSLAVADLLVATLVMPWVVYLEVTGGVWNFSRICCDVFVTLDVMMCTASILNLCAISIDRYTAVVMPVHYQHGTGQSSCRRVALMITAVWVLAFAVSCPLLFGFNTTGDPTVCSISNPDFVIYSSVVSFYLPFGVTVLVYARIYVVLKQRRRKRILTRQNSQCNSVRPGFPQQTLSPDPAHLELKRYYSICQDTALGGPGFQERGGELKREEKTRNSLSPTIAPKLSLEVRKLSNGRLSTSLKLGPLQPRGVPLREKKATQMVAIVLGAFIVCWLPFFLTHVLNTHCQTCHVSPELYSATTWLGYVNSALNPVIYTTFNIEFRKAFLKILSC
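Cells expressing the human receptor were seeded at 1500 cells/well, incubated overnight at 37 degrees C in 5% CO2, then exposed to library compounds with dopamine controls for 90 minutes at 37 degrees C before luminescent detection.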
D3 ag – D3 dopamine receptor (human) agonism. P35462. D3R DiscoveRx beta-arrestin cells, luminescence, 90 min. max activation, %. 410,000 compounds, 0.58% hits. AID 652048; in the data active = max activation above about 30%; note: 0% is about no effect
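Agonist mode: compounds and dopamine controls were applied to plated cells for 90 min at 37 degrees C after an overnight attachment at 1500 cells/well. Luminescent read-out followed 30 - 60 minutes at room temperature with DiscoveRx detection reagent.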
S2 tox – cell viability loss in ATXN counter-screen; S2 cells (HEK-293 line with an ATXN2-luciferase reporter) viability, CellTiter-Fluor protease fluorescence, 24 h; Potency, µM (doses to about 56.7 µM), hits mostly cytotoxic; 400,000 compounds, 0.49% hits; note: potency is the fitted concentration of half-maximal effect; nearly all actives have a fitted effect of over 40% in size
An asterisk follows results filed as active; i = inactive; u = inconclusive; x = no result given; [ ] = remark or other dose. The list is not random: actives were taken first. Their share in the collection is about 4.8%. Unless noted, calls come from the whole dose curve; as a rule, active = well fitted curve in the direction sought with a large enough effect; inconclusive = small, poorly fitted or top-dose-only effect, or another doubt; inactive = no such curve, though single readings can be large; an effect the other way counts as inactive or inconclusive.

SMILES	HepG2 tox	ATXN2 expr inh	TGFb inhibitor	DRD3 antagonist	D3 ag	S2 tox
CCCCN(C)C(=O)c1oc2ccc(S(=O)(=O)N3CCCCCC3)cc2c1C	-47.0%	u	u	-75.1*	-5.9	i
CCCCCCCCC[n+]1cccc2c3ccccc3ccc21	15.8µM*	2.24µM*	1.78µM*	-26.6	-8.6	i
CC1CC(N(C(=O)c2ccco2)c2ccccc2)c2ccccc2N1 (configuration not stated)	-45.1%	3.8%	-8.9%	-58.0*	-17.9	i
CCN(CC)c1ccc(/C=C/c2sc3ccccc3[n+]2CCCCI)cc1	-53.7%	x	12.6µM*	x	x	x
CCCN(C(=O)CCc1nc(-c2ccc(C)cc2)no1)c1ccc(OCC)cc1	-25.7%	-20.9%	u	x	-2.8	i
Cc1ccc2c(c1)c1c3n2CCCN(Cc2ccccc2)C3CCC1 (configuration not stated)	-21.1%	u	-9.7%	-4.1	-18.1	i
Cc1csc(N/N=C/c2ccc(O)c([N+](=O)[O-])c2)n1	-0.6%	15.1%	-8.7%	-53.7*	-9.6	i
Cc1ccc(C2NC(=O)NC3=C2CCc2ccccc23)cc1 (configuration not stated)	-25.3%	13.7%	-5.1%	-86.3*	0.6	u
O=C(Nc1ccccc1)c1nc[nH]c1C(=O)N1CCN(c2ccccc2)CC1	-11.6%	-5.4%	-11.7%	-13.4	19.9	i
Cc1ccsc1C1Cc2c(C(=O)NCc3cccnc3)c(=O)cc(C)n2-c2ccccc2S1 (configuration not stated)	x	x	x	x	x	i
COc1ccc(NS(=O)(=O)c2cccc(C(=O)N/N=C/c3cccs3)c2)cc1	2.7%	-0.5%	-1.2%	-52.3*	-18.5	i
O=C(NC(=S)Nc1ccc(CN2CCOCC2)cc1)c1ccccc1[N+](=O)[O-]	-14.0%	3.5%	0.2%	-107.2*	-11.3	i
Cc1cccc(C(=O)N(Cc2nc(-c3ccc(Cl)cc3)no2)C(C)C)c1	-7.6%	u	u	x	-8.2	i
COc1ccc(-c2ccnc(-n3ncc(C(=O)NC(C)(C)CO)c3C3CC3)n2)cc1F	x	x	x	x	x	i
Cc1nn(C)cc1CN1CCOc2ccc(CN3CCC(Oc4cccnc4)CC3)cc2C1	x	x	x	x	x	i
COc1ccc(-c2ccc(=O)n(CC(=O)NCCc3ccccc3)n2)cc1	-0.6%	-5.2%	2.1%	x	6.4	i
COc1ccc(NC(=O)CCN2CCC(C)CC2)cc1	3.4%	48.3%	-2.6%	-75.6*	-6.3	i
COc1ccc(OC)c(NC(=O)CN2CCC(C(=O)c3ccc(C)cc3)CC2)c1	-11.2%	0.0%	-28.3%	u	-11.5	i
O=c1cc(N2CCCCC2)c(-c2ccccc2)nn1Cc1ccccc1	2.5%	-12.5%[11.3 µM]	u	-16.8	-1.1	x
CCN1c2ccccc2NC2C1C(C(C)=O)C(=O)N2c1ccc(Cl)cc1 (configuration not stated)	-33.2%	-36.8%	44.5%	u	-20.0	i
O=C(O)CCC(=O)N1N=C(c2cccs2)CC1c1cccc([N+](=O)[O-])c1 (configuration not stated)	-4.2%	3.2%	1.2%	19.2	-1.3	i
Cc1ccc(C)c(CN2C(=O)c3ccccc3S(=O)(=O)c3ccc(C(=O)N(C)C4CCCCC4)cc32)c1	1.6%	x	x	x	-6.4	x
Cc1cc(N2CCN(C)CC2)nc2ccc(NC(=S)N3CCN(c4cccc(Cl)c4)CC3)cc12	5.1%	-23.1%	-0.3%	-10.3	-16.5	i
CCCCCCC(=O)N(O)C1CC(=O)N(c2ccc(Br)cc2)C1=O (configuration not stated)	-21.2%	-21.5%	u	-22.0	3.8	i
CC(C)(C)C(=O)OCc1cc(=O)n2nc(C3CC3)sc2n1	-13.9%	17.0%	-3.3%	x	-5.0	i
